# Reference: the supplement of paper PMC4894684
# Where a name gives a salt, the structure may show the parent alone. ± gives the standard deviation of the averaged measurements.
# Test system: Toxoplasma gondii RH (in HFF)
# Assay: parasite growth relative to the screen mean (all compounds = 100%); higher = less inhibition of parasite growth
# Conditions: 5 µM; 72 h; oxygen 21 %
# In short: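 Growth values are relative to the mean of the whole screen and averaged over duplicate screens, with all compounds together set to 100%. Parasites (RH β-Gal–GFP Toxoplasma, MOI 1:5) were added within 2 h of pinning compounds at 5 µM final onto confluent human foreskin fibroblasts and grown 72 h at 21% O2. Parasite number came from CPRG β-Gal readings against in-plate standard curves.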
row,Structure (SMILES),parasite growth
1,CC1OC2(CS1)CN1CCC2CC1 (centres undefined) [Cevimeline hydrochloride],148 ± 82%
2,CNc1cc2c(Nc3cccc(Br)c3)ncnc2cn1,128 ± 11%
3,NC(C(=O)O)c1cc(O)cc(O)c1 (racemic),142 ± 15%
4,COc1ccc(C2CNC(=O)C2)cc1OC1CCCC1 (centres undefined) [Rolipram],92.1 ± 23%
5,Nc1nc(NCC2CCC(CNS(=O)(=O)c3cccc4ccccc34)CC2)nc2ccccc12 (centres undefined),< 0%
6,NC(=O)c1ccc2[nH]ccc2c1,91.2 ± 12%
7,COc1ccc(Cl)cc1C(=O)NCCc1ccc(S(=O)(=O)NC(=O)NC2CCCCC2)cc1 [Glibenclamide],96.4 ± 24%
8,C[N+](C)(C)CC[N+]1(C)Cc2c(Cl)c(Cl)c(Cl)c(Cl)c2C1 [Chlorisondamine diiodide],168 ± 14%
9,O=C1OC(OC(=O)c2cccnc2Nc2cccc(C(F)(F)F)c2)c2ccccc21 (centres undefined) [Talniflumate],113 ± 28%
10,c1ccc2oc(C3=NCCN3)cc2c1 [2-BFI hydrochloride],109 ± 12%
11,CC1C(=O)OC2C(O)C34C5CC(C(C)(C)C)C36C(OC(=O)C6O)OC4(C(=O)O5)C12O (centres undefined) [Ginkgolide B],82.1 ± 27%
12,c1ccc(-c2n[nH]c3c2oc2ccccc23)cc1,103 ± 32%
13,CCOC(=O)[C@H](CCc1ccccc1)N[C@H]1CCc2ccccc2N(CC(=O)O)C1=O [Benazepril hydrochloride],140 ± 36%
14,COc1ccc2[nH]cc(CCNC(C)=O)c2c1 [Melatonin],84.8 ± 3.7%
15,O=S1(=O)c2cccc3cccc(c23)N1CCCN1CCN(c2ccc(F)cc2)CC1 [Fananserin],130 ± 14%
16,CN1CCN2c3ncccc3Cc3ccccc3C2C1 (centres undefined) [Mirtazepine],92.3 ± 34%
17,CC(C)Oc1ccc2c(=O)c3cc(C(=O)O)ccc3oc2c1,81.9 ± 15%
18,Cc1nn(-c2ccccc2)c(C)c1C=NN1CCN(Cc2ccccc2)CC1,141 ± 26%
19,"OCCNCCCOc1cccc(Cl)c1Cl [2,3-DCPE hydrochloride]",103 ± 8.3%
20,CCOC(=O)c1ncc2[nH]c3cccc(OC(C)C)c3c2c1C,101 ± 26%

row,Structure (SMILES),parasite growth
1,NS(=O)(=O)C#Cc1ccccc1 [Pifithrin->m],123 ± 13%
2,Cc1cc(NC(=O)Nc2ccc(N(C)C)cc2)c2cc(F)cc(F)c2n1,159 ± 3.7%
3,CCCCCCCCc1ccc(-c2ccc(C(=O)O)cc2)cc1,111 ± 17%
4,COc1cc2c(cc1C(F)(F)F)N(C(=O)Nc1cc(F)cc(-c3cccnc3)c1)CC2,29.9 ± 3.3%
5,Cc1cccc(Nc2cc(Cl)nc(SCC(=O)O)n2)c1C,108.5 ± 0.57%
6,CS(=O)(=O)c1ccc(-c2cc(Br)sc2-c2ccc(F)cc2)cc1,47.5 ± 14%
7,NC(=O)c1ccc(-c2nc(-c3ccccn3)c(-c3ccc4c(c3)OCO4)[nH]2)cc1,36.2 ± 32%
8,OC1CCC(Nc2nc(-c3ccccc3)nc3[nH]ccc23)CC1 (centres undefined),116 ± 3%
9,Cc1ccc(=O)n(-c2ccccc2)c1 [Pirfenidone],128 ± 11%
10,CC1(C)NC(=O)N(c2ccc([N+](=O)[O-])c(C(F)(F)F)c2)C1=O [Nilutamide],150 ± 36%
11,CCOc1cc(C(=O)Nc2ccc(Cl)c(-c3nc4ccccc4[nH]3)c2)cc(OCC)c1OCC,23.3 ± 3.9%
12,Cc1ccc(O)c(N=Nc2ccccc2)n1,92.5 ± 68%
13,c1ccc2sc(N3CCN(Cc4ccc5c(c4)OCO5)CC3)nc2c1 [2-[1-(4-Piperonyl)piperazinyl]benzothiazole],113 ± 20%
14,CN(Cc1ccccc1)C(=O)[C@H](Cc1ccc2ccccc2c1)NC(=O)[C@@H]1C[C@@H](O)CN1C(=O)c1cn(C)c2ccccc12,138 ± 4.8%
15,CC(C)(C=O)Cc1cc(C(C)(C)C)c(O)c(C(C)(C)C)c1,199 ± 11%
16,COc1ccc(OC)c2c(=S)c3ccccc3[nH]c12,171 ± 20%
17,N=C(N)NC(=N)Nc1ccccc1 [1-Phenylbiguanide hydrochloride],91.9 ± 21%
18,CCN1CCCC1CNC(=O)c1cc(S(=O)(=O)CC)c(N)cc1OC (centres undefined) [Amisulpride],115 ± 14%
19,COc1cc2c(Nc3ccc(NC(=O)c4ccccc4)cc3)ncnc2cc1OCCCN1CCOCC1,17.4 ± 8.7%
